The source of these data is PubChem BioAssay AID720519 (National Center for Advancing Translational Sciences (NCATS), 2013).

The nature of the experiment: qHTS for Inhibitors of Cell Surface uPA Generation: Confirmatory Assay for Cherry-picked Compounds. A digest of the protocol: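 RAW 264.7 cells at 4000/well, incubated overnight, then treated with compounds. After 24 h at 37 C, viability was read by ATPlite luminescence. An increase in signal indicates blocked uPA-dependent LF entry.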
(In general: Quantitative high-throughput screening tests each substance at several concentrations.)

Inconclusive results are not listed. Entries that show only a call come without a potency. Active and inactive are the calls of the source. Calls follow the shape of the dose curve; as a rule, active = well fitted activation curve with a large enough effect; inconclusive = small, poorly fitted or top-dose-only effect; inactive = flat fitted curve, though single readings scatter.

For `CC1CC(=O)Nc2ccccc2N1C(=O)Cn1cnc2ccc(Br)cc2c1=O` (stereo unspecified), the Potency result is “inactive”.
To `O=C1OCC/C1=C\c1ccc(O)cc1` belongs “inactive”; to `COc1cccc(CN(C)C(=O)c2cc(S(=O)(=O)N3CCCC3)ccc2C)c1OC`, “inactive”.
On to `O=C(NCCCN1CCCC1=O)c1cccc(Oc2ccccc2)c1`, for which the Potency entry is “inactive”.
As for `COc1cc(SC)ccc1C(=O)OCc1nc2ccsc2c(=O)[nH]1`, the Potency entry was “inactive”.
Take `Oc1c(N=NC(=S)Nc2ccccc2F)c2ccccc2n1Cc1ccccc1Cl`: the Potency result is “inactive”.
For `O=C(O)CCCC(=O)NCCCCc1ccccc1`, the Potency entry is “inactive”.
On to `COc1ccc(OC)c(NC(=O)C2CCCN2C(=O)C2CCC(C)CC2)c1` (stereo unspecified), for which the Potency entry is “inactive”.
In the case of `COc1ccc2nc(C)cc(Nc3ccccc3O)c2c1` it was “inactive”; in that of `COc1ccc(C2=Nc3ccccc3C2(O)CCN2C(=O)c3ccccc3C2=O)cc1` (stereo unspecified), “inactive”; in that of `CC1(c2cccc([N+](=O)[O-])c2)CC(C)(C)N(C(=O)c2ccccc2)c2ccccc21` (stereo unspecified), “inactive”.
Turning to `CCc1ccc(NC(=O)Cn2cnc([N+](=O)[O-])c2)cc1`, the Potency entry was “inactive”.
In the case of `CC(C)(C)S(=O)(=O)N1C[C@H]2CC/C=C\C/C(c3ccccc3)=C\2[C@@H]1CCO` it was “inactive”; in that of `C=CCn1c(C)cc(C(=O)COC(=O)/C=C/c2cccc(OC)c2)c1C`, “inactive”; in that of `Cc1ccc(C(CC(=O)N2CCCC2)c2ccccc2)c(O)c1` (stereo unspecified), “inactive”.
Take `COc1ccc2c(ccn2S(=O)(=O)c2ccccc2)c1`: the Potency result was “inactive”.
Regarding `Cc1ccc(S(=O)(=O)NC(=O)Nc2nccs2)cc1`, the Potency result was “inactive”.
In the case of `Cc1ccccc1-c1nnc(SCC(=O)NCC2CCCO2)o1` (stereo unspecified) it was “inactive”; in that of `Cc1cc(COc2ccccc2)oc1C(=O)O`, “inactive”; in that of `COC(=O)c1ccc(CN2CCCC(CNC(=O)Cc3ccc(OC)cc3)C2)cc1` (stereo unspecified), “inactive”.
On to `Cc1cccc(Nc2ccc(NCc3ccccc3)nn2)c1`, for which the Potency entry is “inactive”.
